Test results reported in PubChem BioAssay AID1285 (Columbia University Molecular Screening Center, 2008).
In all, about 190,000 compounds went through this assay and about 1,600 (0.84%) were called active. For the sample, actives were picked, then their nearest neighbours and some compounds at random. A number with no mark means an inactive call.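 Rule for the calls: active = inhibition above a set limit, derived from the sample mean plus 3 SD (cut at about 45% in these data); inconclusive = one replicate passes the limit while the other fails; inactive = the rest.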

Assay: inhibitors of APP translation via 5'UTR reporter, primary screen, APP 5'UTR luciferase, SH-SY5Y cells (AID 1285)
Settings: SH-SY5Y APP 5'UTR-luciferase reporter, luminescence; at 2 µM; hits give high values

Q: Which inhibition does the source give for `Cc1nc([N+](=O)[O-])c(NCCCO)n1Cc1ccccc1` here?
A: 6.3%

Q: Which inhibition does the source give for `C/C(=N\NC(=O)Cc1ccc(Cl)cc1)c1ccccn1` here?
A: 58.9% (active)

Q: Which inhibition does the source give for `CCN(CC)CCCNC(=O)Cn1cnc2sc(C)c(S(=O)(=O)N3CCN(c4ncccn4)CC3)c2c1=O` here?
A: -10.4%

Q: With `Cc1ccc(NC(=O)c2ccn(C(=O)Nc3ccccc3)n2)c(C)c1` as the molecule, how does the inhibition read?
A: -34.7%

Q: With `CCOc1cc(CNn2c(C)nnc2SCC(=O)NC(C)(C)C)ccc1OCC(=O)NC(C)(C)C` as the molecule, how does the inhibition read?
A: 21.4%

Q: With `COc1cc2c(cc1/C=C1/NC(=O)N(c3ccccc3)C1=O)OCO2` as the molecule, how does the inhibition read?
A: -15.4%

Q: For `O=S1(=O)CCC(NC(=S)SCc2ccccc2Br)C1` (stereo unspecified), which inhibition is on record?
A: 0.3%

Q: For `CCOc1cccc(-c2nnc3sc(COc4ccc(OC)cc4)nn23)c1`, which inhibition is on record?
A: -2.3%

Q: Which inhibition does the source give for `CC(=O)Nc1ccc(S(=O)(=O)N2CCN(C(=O)c3ccccc3F)CC2)cc1` here?
A: 94.3% (active)

Q: Which inhibition does the source give for `COc1ccccc1CNC(=O)COc1ccc(C)nc1[N+](=O)[O-]` here?
A: -13.3%

Q: With `CN(Cc1ccc2nsnc2c1)Cc1nc(Cc2cccc(F)c2)no1` as the molecule, how does the inhibition read?
A: -3.3%

Q: With `Nc1nonc1-c1nc2ccccc2n1Cc1ccc(F)cc1` as the molecule, how does the inhibition read?
A: -0.7%

Q: With `COc1ccccc1OCCOc1ccc(/C=N/n2cnnc2)cc1` as the molecule, how does the inhibition read?
A: 8.5%

Q: For `Cc1ccc(NC(=O)OCc2cncs2)cc1`, which inhibition is on record?
A: -41.4%

Q: Which inhibition does the source give for `CSc1nc(-c2ccccc2)nc(C(Cl)Cl)n1` here?
A: 48.7% (active)

Q: Which inhibition does the source give for `Cc1ccccc1CCN(CC(=O)NC1CCCCC1)C(=O)c1csnn1` here?
A: 11.3%

Q: Which inhibition does the source give for `O=C(CSc1nnc(-c2cccnc2)n1CCc1ccccc1)NCc1ccccc1` here?
A: 4.7%

Q: Which inhibition does the source give for `CCOc1cnc(-c2c(-c3ccccc3Cl)noc2C)o1` here?
A: 16.9%

Q: Which inhibition does the source give for `COc1cc(/C=C2\SC(=S)N(Nc3ncc(C(F)(F)F)cc3Cl)C2=O)cc(OC)c1OC` here?
A: 0.7%

Q: With `Cc1cc(Oc2ccc(Cl)cc2)nc(SCC(=O)c2ccccc2)n1` as the molecule, how does the inhibition read?
A: -11.5%

Q: For `Cc1cc(C)c2c3c(sc2n1)C(c1ccccc1)C(C#N)=C(N)O3` (stereo unspecified), which inhibition is on record?
A: 7.5%

Q: Which inhibition does the source give for `Cc1[nH]c2ccccc2c1/C=N\NC(=O)Cn1nnc(-c2ccccc2)n1` here?
A: -1.1%

Q: For `Oc1ccc(/C=N/N(Cc2ccccc2)c2ccccc2)cc1`, which inhibition is on record?
A: -13.4%

Q: With `O=C(Cn1ncc(N2CCCC2)c(Br)c1=O)c1ccc(Cl)cc1` as the molecule, how does the inhibition read?
A: -71.1%

Q: For `CCOc1cc(NC(=O)CCl)c(OCC)cc1NC(C)=O`, which inhibition is on record?
A: 5.3%

Q: Which inhibition does the source give for `CCOC(=O)C1=C(c2ccc(OC)cc2)C(=O)c2ccccc2C1=O` here?
A: 59.6% (active)

Q: With `COc1ccc(C2CC(=O)Nc3cc(C)c(C)cc32)c(OC)c1OC` (stereo unspecified) as the molecule, how does the inhibition read?
A: -0.3%

Q: Which inhibition does the source give for `COc1ccc(N2C(=O)CC(SC(C)C)C2=O)cc1` (stereo unspecified) here?
A: -20.2%

Q: With `CC(C)(C)NC(=O)NC(=O)COC(=O)CCC1CCCCC1` as the molecule, how does the inhibition read?
A: 61.5% (active)

Q: For `CCN(CC)S(=O)(=O)c1ccc(N2CCCC2)c(NS(=O)(=O)c2cccs2)c1`, which inhibition is on record?
A: 7.7%

Q: Which inhibition does the source give for `COc1ccc(Nc2cc(C)nc(-n3nc(C)cc3C)n2)cc1` here?
A: 92.8% (active)

Q: Which inhibition does the source give for `COC(=O)c1c(C)oc2ccc(N(C(=O)Oc3ccccc3)S(=O)(=O)c3ccccc3)cc12` here?
A: 0.2%

Q: With `Cc1cccc(CSc2ccc(-c3cccs3)nn2)c1` as the molecule, how does the inhibition read?
A: -24.9%

Q: For `CCOC(=O)c1c(C)[nH]c(C2=NNC(=NC(C)COC)SC2)c1C` (stereo unspecified), which inhibition is on record?
A: -102%

Q: With `C/C(=N\NC(=O)c1cccnc1)c1ccc(-n2ccnc2)cc1` as the molecule, how does the inhibition read?
A: -7.3%

Q: For `COc1ccccc1NC(=O)C1=C(C)Nc2nc3ccccc3n2C1c1cccs1` (stereo unspecified), which inhibition is on record?
A: 91% (active)

Q: Which inhibition does the source give for `CCCn1c(NC(=O)C23CC4CC(CC(O)(C4)C2)C3)nc2ccccc21` here?
A: 9%

Q: With `OCCC1CN(Cc2ccc3nsnc3c2)CCN1C1CCCC1` (stereo unspecified) as the molecule, how does the inhibition read?
A: -9.3%

Q: With `O=C(Nc1ccon1)c1sc2ccccc2c1Cl` as the molecule, how does the inhibition read?
A: -68.6%

Q: For `CCO/C=C1\C(=O)N(c2ccc(OCC)cc2)C(=O)c2ccccc21`, which inhibition is on record?
A: -6.3%

Q: With `C/C(CCc1ccccc1)=N\NC(=O)c1ccc(CN2CCOCC2)cc1` as the molecule, how does the inhibition read?
A: -5.3%

Q: Which inhibition does the source give for `CN(NC(=O)c1ccccc1F)c1nc(C(F)(F)F)nc2ccccc12` here?
A: 91% (active)

Q: Which inhibition does the source give for `O=C1CCCc2c1nc(-c1cccc(Cl)c1)n2O` here?
A: 94.3% (active)

Q: Which inhibition does the source give for `Cc1ccc(C(=O)NN(CCC#N)C2=NS(=O)(=O)c3ccccc32)cc1` here?
A: -1.1%

Q: Which inhibition does the source give for `CCOC(=O)N1CCN(C(=O)COc2ccc(Cl)cc2C)CC1` here?
A: 49.2% (active)

Q: With `COc1cccc(/C(C)=N/Nc2ncc(Cl)cc2Cl)c1` as the molecule, how does the inhibition read?
A: -24.9%

Q: Which inhibition does the source give for `CC(Sc1nnnn1C)C(=O)NC(=O)NC1CCCCC1` (stereo unspecified) here?
A: -31%

Q: With `Nc1ccc(Oc2ccc(Cl)cc2)cc1` as the molecule, how does the inhibition read?
A: 11.4%

Q: Which inhibition does the source give for `CCn1c(CNC(=O)c2ccc(OC)c(OC)c2)nnc1SCC(=O)Nc1ccccc1` here?
A: 45.9% (active)

Q: For `O=C(Nc1ccc2c(c1)OCO2)c1sc2cc(Cl)ccc2c1Cl`, which inhibition is on record?
A: -85%

Q: For `CCOC(=O)CSC1=C(C#N)C(c2sccc2C)CC(=O)N1` (stereo unspecified), which inhibition is on record?
A: 93.4% (active)

Q: Which inhibition does the source give for `O=C(COc1ccccc1F)NC1CC1` here?
A: -9.1%

Q: Which inhibition does the source give for `Cc1ccsc1C(=O)N/N=C/c1ccc([N+](=O)[O-])cc1` here?
A: -37.2%

Q: For `CCOc1c(Cl)cc(/C=N/O)cc1OC`, which inhibition is on record?
A: -23.6%

Q: With `COc1cccc2c(N/N=C/c3ccco3)cc(C)nc12` as the molecule, how does the inhibition read?
A: -4.8%

Q: For `CN(C(=O)CSc1nnc(N)s1)c1c(N)n(Cc2ccccc2)c(=O)[nH]c1=O`, which inhibition is on record?
A: -12.7%

Q: With `CC(=O)N1CCN(S(=O)(=O)c2cccc(C(=O)NC3CCC(C)CC3)c2)CC1` (stereo unspecified) as the molecule, how does the inhibition read?
A: 2.6%

Q: With `Cc1c(/C=N/N2C(=O)C3C4C=CC(C4)C3C2=O)c2ccccc2n1C` (stereo unspecified) as the molecule, how does the inhibition read?
A: 13.8%

Q: For `Cc1ccc(CCC(=O)Nc2ncc(Cc3cc(Cl)ccc3Cl)s2)o1`, which inhibition is on record?
A: 94.1% (active)

Q: Which inhibition does the source give for `Cc1oc2c(c1C(=O)N1CCOCC1)C(=O)c1ccccc1C2=O` here?
A: 2.1%

Q: Which inhibition does the source give for `Cc1cc(C)n(CC(O)CN(c2ccccc2)S(=O)(=O)c2ccc3ccccc3c2)n1` (stereo unspecified) here?
A: 1.9%
